Results published in PubChem BioAssay AID1421 (Emory University Molecular Libraries Screening Center, 2008).
Among all 1,300 compounds or so, about 140 (11%) were called active. No rule for the calls is given here. Not all results are given here. Measured potencies and affinities stand elsewhere.

These compounds were tested against Prostaglandin E2 receptor EP2 subtype (Homo sapiens) (UniProt P43116) (assay: EP2 receptor modulators, dose response, cell-based, human EP2, PGE2 EC50 shift (AID 1421)). Conditions: EP2-expressing cells, PGE2 EC50 shift by compound; at 20 µM.
Prostaglandin E2 receptor EP2 subtype (Homo sapiens), sequence (P43116 whole entry, looked up): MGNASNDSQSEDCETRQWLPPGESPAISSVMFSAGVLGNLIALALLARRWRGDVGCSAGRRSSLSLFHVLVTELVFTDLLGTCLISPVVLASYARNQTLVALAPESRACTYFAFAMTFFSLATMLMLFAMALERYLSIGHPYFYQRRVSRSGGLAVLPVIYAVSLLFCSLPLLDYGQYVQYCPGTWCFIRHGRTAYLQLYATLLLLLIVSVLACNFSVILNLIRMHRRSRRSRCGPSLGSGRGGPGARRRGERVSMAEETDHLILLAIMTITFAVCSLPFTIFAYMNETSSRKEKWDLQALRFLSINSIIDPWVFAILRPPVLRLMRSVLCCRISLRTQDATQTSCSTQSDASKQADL

PGE2 EC50 with compound, inactive:
COC(=O)c1ccccc1NC(=O)C(C)Oc1ccccc1 (configuration not stated) 0.81 nM
c1ccc(Cc2nc3ccccc3n2Cc2ccccc2)cc1 0.31 nM
Cc1cccc(OCc2n[nH]c(=S)n2Cc2ccccc2)c1 0.47 nM
COc1ccc(C(=O)O)cc1NC(=S)NC(=O)c1ccc(-c2ccc(Cl)cc2)o1 462 nM
COCCn1c(SCC(=O)NCCc2ccccc2)nnc1-c1ccco1 0.68 nM
CC(C)n1c2ccccc2c2nnc(SCC(=O)Nc3ccccc3C(=O)O)nc21 1.63 nM
COc1ccc(C(=O)Nc2cc(C)nn2-c2nc3ccccc3[nH]2)c(OC)c1 0.24 nM
Cc1cc(C)n(-c2cc(-c3ccccc3)nc(C)n2)n1 0.22 nM
Cc1oc(-c2ccccc2)cc1C(=O)Nc1cccc(/C=C\C(=O)O)c1
c1cncc(-c2nc(N3CCOCC3)c3c4c(sc3n2)CCC4)c1 0.72 nM
Cc1ccc(C2CC(c3cccs3)=NN2C(=O)c2ccc(Br)o2)cc1 (configuration not stated) 0.31 nM
Cc1ccccc1NC(=S)N(Cc1ccco1)C(C)c1cccs1 (configuration not stated) 0.4 nM
Cc1ccc(Cl)cc1NC(=S)N(Cc1ccco1)C(C)c1cccs1 (configuration not stated) 0.26 nM
O=C(NCc1ccco1)c1ccc(=O)[nH]n1 0.48 nM
C/C(CCc1oc2ccccc2c1-c1ccc(C)o1)=N/O 0.47 nM
Cc1ccc(-c2cc3nn(-c4ccccc4)c(N)c3c(=O)o2)cc1 1.29 nM
Cc1ccc(N=Nc2c(N)[nH]n3c(=O)c4c(nc23)CCCC4)cc1 3.42 nM
O=C(O)COc1ccc2occ(C(=O)c3ccccc3)c2c1 0.37 nM
CCOc1nc(C)cc(C)c1S(=O)(=O)c1ccc(Cl)cc1 0.21 nM
CC(/C=C1\SC(=S)N(C(C(=O)O)C(C)C)C1=O)=C\c1ccccc1 (configuration not stated) 1.95 nM
COc1ccccc1CNC(=O)C1(c2ccc(Cl)cc2)CC1 0.43 nM
CCC(=O)N1CCN(c2nc(-c3ccccc3)c3c(c2C#N)CCCC3)CC1 0.31 nM
CCCCc1nc(N2CCOCC2)c(C#N)c2c1CCCC2 0.37 nM
CCOc1ccc(OCC)c(NC(=O)CN2CCN(c3cc(C)ccc3C)CC2)c1 0.45 nM
Cc1occc1-c1nnc(SCC(=O)Nc2ccccc2N2CCCCC2)n1C 1.17 nM
O=C(Cc1c(F)cccc1Cl)Nc1ccccc1N1CCCCC1 0.53 nM
O=C(CNCc1ccccc1Cl)Nc1ccccc1N1CCCCC1 0.81 nM
CC(C)(C)N(Cc1ccccc1)C(=O)c1ccc(Br)o1 0.51 nM
COC(=O)NC1(C(F)(F)F)C(=O)NC(C)=C1C(=O)OC (configuration not stated) 0.72 nM
CCOC(=O)C1=C(C)N(C)C(C)=C(C(=O)OCC)C1c1ccccc1 0.51 nM
CCOC(=O)N1CCC(=C2c3ccc(Cl)cc3CCc3cccnc32)CC1 0.38 nM
CC1CCN(c2nc(-c3ccncc3)nc3ccccc23)CC1 0.52 nM
Cc1nnc(SCC(=O)N2c3ccccc3C(C)(c3ccccc3)CC2(C)C)s1 (configuration not stated) 0.37 nM
O=C(c1ccc(Cl)cc1)c1oc2ccccc2c1CS(=O)c1ccc(Cl)cc1 (configuration not stated) 0.25 nM
O=C(COc1cccc2ccccc12)N1c2ccccc2CCc2ccccc21 0.35 nM
Clc1ccc(Cl)c(-c2ccc(/C=N/c3ncn[nH]3)o2)c1 2.61 nM
COc1ccccc1N(C(=O)NCc1ccccc1)C1=NCC(C)S1 (configuration not stated) 0.21 nM
CCn1c2ccc(OC)cc2c2nc3ccccc3nc21 0.85 nM
O=c1cc(N2CCCCC2)c(-c2ccccc2)nn1Cc1ccccc1Cl 0.4 nM
CC1=CC2C(C(C)C)CCC(C)(O)C2CC1 (configuration not stated) 0.83 nM
O=C(NCc1ccco1)C(c1cccs1)N(C(=O)Cc1cccs1)c1ccccc1 (configuration not stated) 0.44 nM
COc1cc(-c2noc(-c3cccc(Cl)c3)n2)cc(OC)c1OC 0.47 nM
c1ccc(-c2noc(-c3cccc4ccccc34)n2)cc1 0.52 nM
COc1ccc(CCN(Cc2nc(-c3ccccc3)no2)Cc2nc(-c3ccccc3)no2)cc1OC 0.49 nM
COc1ccc(-c2noc(-c3ccccc3-c3ccccc3)n2)cc1OC 0.17 nM
c1ccc(-c2noc(-c3ccccc3-c3ccccc3)n2)cc1 0.5 nM
Cc1ccc(-c2csc3ncnc(N4CCc5ccccc5C4)c23)cc1 0.42 nM
Cc1ccc(-c2nn3c(C)nnc3s2)cc1NCc1c(F)cccc1Cl 0.97 nM
CC(C)Sc1nc2sc3c(c2c2nnc(SCC(=O)NCc4ccco4)n12)CCCC3 0.83 nM
Cc1sc2ncnc(Sc3ccccc3C(=O)O)c2c1C 3.01 nM
COc1cccc(-c2nc(N3CC(C)CC(C)C3)c3ccccc3n2)c1O (configuration not stated) 0.13 nM
CCSc1nc2c(c(=O)[nH]c(=O)n2C)n1Cc1ccc(Cl)cc1 0.83 nM
CCOc1cccc(CNc2ccc(O)cc2)c1OCc1ccccc1Cl 0.8 nM
C=CCOc1ccccc1CNc1cccc(F)c1 0.37 nM
Cc1cc(SC(C)C(=O)O)nc2ccccc12 (configuration not stated) 1.16 nM
O=C(CSc1ncnc2c1oc1ccccc12)Nc1ccccc1F 1.24 nM
O=[N+]([O-])c1ccc(Cl)c2c1C1C=CCC1C(c1ccccn1)N2 (configuration not stated) 0.53 nM
CC(=O)N(c1cccc(Br)c1)C1C=CS(=O)(=O)C1 (configuration not stated) 0.92 nM
Cc1nnc(SCC(=O)NC2CCCCC2)n1C1CCCCC1 0.89 nM
CC(NC(c1ccccc1)c1ccccc1)C(=O)N1CCCc2ccccc21 (configuration not stated) 0.36 nM
Cc1ccc(C(=O)O)cc1NC(=S)NC(=O)c1ccc(-c2ccccc2)cc1 1.3 nM
O=C(COc1ccccc1)Nc1cc(C(F)(F)F)ccc1N1CCCC1 0.31 nM
